Test results from PubChem BioAssay (NCI).
About 83,000 compounds went through this panel and 20% of them were active in at least one assay; those are over-represented in the sample as a whole.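 Values shown are percent growth following 48 h exposure of cells in 96-well plates to a single concentration of compound; below 10 was considered active.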 A number with no mark means an inactive call. The source made the active and inactive calls.

Experiments:
Assay in all cases: NCI-60 one-dose screen, 48 h (100 = growth as untreated, 0 = no growth, -100 = all killed)
Settings in all cases: 10 µM unless noted
NCI-H23 lung = system: NCI-H23 lung
NCI-H226 lung = system: NCI-H226 lung
NCI-H322M lung = system: NCI-H322M lung
HOP-62 NSCLC = system: HOP-62 NSCLC
NCI-H460 lung = system: NCI-H460 lung
HOP-92 NSCLC = system: HOP-92 NSCLC
NCI-H522 lung = system: NCI-H522 lung
A549/ATCC NSCLC = system: A549/ATCC NSCLC
786-0 renal = system: 786-0 renal
DU-145 prostate = system: DU-145 prostate
K-562 leukemia = system: K-562 leukemia
MALME-3M melanoma = system: MALME-3M melanoma
MDA-MB-231 breast = system: MDA-MB-231 breast
RXF 393 renal = system: RXF 393 renal
SF-268 CNS = system: SF-268 CNS
SF-295 CNS = system: SF-295 CNS
SF-539 CNS = system: SF-539 CNS
UACC-257 melanoma = system: UACC-257 melanoma
M14 melanoma = system: M14 melanoma

| SMILES | growth (NCI-H23 lung) [%] | growth (NCI-H226 lung) [%] | growth (NCI-H322M lung) [%] | growth (HOP-62 NSCLC) [%] | growth (NCI-H460 lung) | growth (HOP-92 NSCLC) | growth (NCI-H522 lung) | growth (A549/ATCC NSCLC) [%] | growth (786-0 renal) | growth (DU-145 prostate) | growth (K-562 leukemia) | growth (MALME-3M melanoma) [%] | growth (MDA-MB-231 breast) | growth (RXF 393 renal) | growth (SF-268 CNS) [%] | growth (SF-295 CNS) [%] | growth (SF-539 CNS) | growth (UACC-257 melanoma) [%] | growth (M14 melanoma) [%] |
| --- | --- | --- | --- | --- | --- | --- | --- | --- | --- | --- | --- | --- | --- | --- | --- | --- | --- | --- | --- |
| Cc1cc(-c2ccccc2)cc(SC#N)[n+]1[O-] | 55.9 | 69.4 | 50.5 | 40.2 | 19% | 82.2% | 39.2% | 33.7 | 41.1% | 46.6% | 16% | 59.3 | 52.7% | 49.6% | 43.3 | 23.2 | 43.5% | 59.2 | 19.3 |
| C=C1c2c(C)nn(-c3ccc(O)cc3)c2N(C)C23C[C@@H]1C1(C)c4c(C)nn(-c5ccc(O)cc5)c4N(C)C(C)(C[C@H]12)C3 (some centres not stated) | 50.4 | 11.8 | 59.4 | 37 | 20.1% | 7.18% (active) | 20.7% | 31.3 | 34.3% | 45% | 18.1% | 58.7 | 14.8% | 19.9% | 48 | 26.9 | 23.7% | 29.1 | 15.5 |
| O=C1N/C(=N/O)S/C1=C/c1cn(-c2ccccc2)nc1-c1ccccc1 | 88.1 | 91.9 | 87.3 | 98 | 104% | 107% | 95.6% | 93.6 | 83.7% | 102% | 94.2% | 141 | 85.8% | 95.6% | 97.7 | 107 | 110% | 113 | 105 |
| N#C/C=C(\c1ccc([N+](=O)[O-])cc1)n1nnc2cc(Cl)c(Cl)cc21 | 40.8 | 39.7 | 46.1 | 31.2 | -8.66% (active) | 45.2% | 2.18% (active) | 53.2 | -26.7% (active) | -21.2% (active) | 13.9% | 40.7 | 2.77% (active) | 0.579% (active) | 20.3 | 14.1 | -9.65% (active) | 45.6 | 21.1 |
| COc1cc(-c2ccc(-c3ccc(C(=N)N)nc3)s2)cc(OC)c1OC | 72.2 | 102 | 70.3 | 67.9 | 25.7% | 49% | 77% | 61.3 | 40.3% | 49.9% | 5.58% (active) | 24.7 | 44.2% | 77.1% | 86.1 | 40.1 | 1.84% (active) | 92.9 | 43.1 |
| CC(=O)Nc1nccs1 | 95 | 100 | 88.2 | 95.6 | 98.8% | 89.1% | 87% | 99.3 | 107% | 107% | 110% | 76.8 | 103% | 98.6% | 99.9 | 101 | 97% | 94.2 | 112 |
| CCOC(=O)c1c(C)nc2c(c1N)/C(=C/c1cc(OC)c(OC)c(OC)c1)C(=O)N2c1ccc(OC)cc1 | 78.8 | 86.7 | 88.4 | 128 | 48.5% | 40.7% | 50.4% | 88.8 | 44.5% | 16.3% | 23.4% | 76 | 67% | 87.2% | 45.9 | 88.1 | 80.2% | 73.6 | 43.6 |
| CCN(CC)CCCC(C)NCc1ccccc1 (configuration not stated) | 101 | 109 | 88.1 | 108 | 106% | 85.1% | 73.3% | 99.5 | 89.8% | 97.8% | 118% | 91.1 | 105% | 135% | 100 | 101 | 102% | 102 | 91.4 |
